Key:
Experiment in all cases: DAPPL (digital affinity profiling via proximity ligation, sequencing); 10 mM Tris-HCl pH 7.5, 50 mM NaCl, 1 mM DTT, 4% glycerol, room temperature, 30 min; GST-TFs on glutathione beads, 16-mer random dsDNA library, 0.1% formaldehyde crosslink after washing; high values mean tight binding
[1] = target: T1, FEV (Homo sapiens, UniProt Q99581 1-238); conditions: protein: recombinant; tags: N-terminal GST; dsDNA, one strand shown
T1 sequence: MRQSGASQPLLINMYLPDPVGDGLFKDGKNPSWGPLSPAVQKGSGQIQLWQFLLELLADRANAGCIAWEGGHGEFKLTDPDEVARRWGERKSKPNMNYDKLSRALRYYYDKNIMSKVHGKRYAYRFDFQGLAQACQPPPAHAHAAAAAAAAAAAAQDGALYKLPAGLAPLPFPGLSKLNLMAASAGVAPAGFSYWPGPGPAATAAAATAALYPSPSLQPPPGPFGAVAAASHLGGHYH
In short: (§1)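 Beads coated with glutathione captured GST-fused human transcription factors that had been expressed in yeast, and the factors were then given DNA barcodes and pooled with a tag-only sample. The pools were incubated with 200 nmole of a random double-stranded 16-mer DNA library in Tris/NaCl/DTT/glycerol buffer for 30 min at room temperature, washed, crosslinked with 0.1% formaldehyde and proximity-ligated with BsaI/T4 ligase at 37 °C for 1 h. PCR amplification and Illumina NextSeq500 sequencing came last. Binding signal is each hexamer's read frequency for a factor divided by its frequency for the tag-only sample.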

[2] = target: ETV5 (Homo sapiens, UniProt P41161 1-510); conditions: protein: recombinant; tags: N-terminal GST; dsDNA, one strand shown
Chain of ETV5 (P41161 whole entry): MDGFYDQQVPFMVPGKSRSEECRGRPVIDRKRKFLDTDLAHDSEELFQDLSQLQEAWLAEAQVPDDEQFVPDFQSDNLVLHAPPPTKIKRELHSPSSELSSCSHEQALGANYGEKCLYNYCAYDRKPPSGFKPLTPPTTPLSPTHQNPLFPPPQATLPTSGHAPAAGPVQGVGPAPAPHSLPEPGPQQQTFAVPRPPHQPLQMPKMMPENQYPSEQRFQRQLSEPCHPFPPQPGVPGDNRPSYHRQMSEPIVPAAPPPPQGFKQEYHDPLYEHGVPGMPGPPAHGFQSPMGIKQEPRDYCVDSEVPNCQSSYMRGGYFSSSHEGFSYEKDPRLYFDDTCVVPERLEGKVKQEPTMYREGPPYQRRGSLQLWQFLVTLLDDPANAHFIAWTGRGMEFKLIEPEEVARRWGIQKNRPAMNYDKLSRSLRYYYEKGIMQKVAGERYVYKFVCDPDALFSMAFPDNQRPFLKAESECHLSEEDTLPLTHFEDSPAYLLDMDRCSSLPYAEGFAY
In short: as §1

[3] = target: HSF1 (Homo sapiens, UniProt Q00613 1-529); conditions: protein: recombinant; tags: N-terminal GST; chain copies: 3; dsDNA, one strand shown
Chain of HSF1 (Q00613 whole entry): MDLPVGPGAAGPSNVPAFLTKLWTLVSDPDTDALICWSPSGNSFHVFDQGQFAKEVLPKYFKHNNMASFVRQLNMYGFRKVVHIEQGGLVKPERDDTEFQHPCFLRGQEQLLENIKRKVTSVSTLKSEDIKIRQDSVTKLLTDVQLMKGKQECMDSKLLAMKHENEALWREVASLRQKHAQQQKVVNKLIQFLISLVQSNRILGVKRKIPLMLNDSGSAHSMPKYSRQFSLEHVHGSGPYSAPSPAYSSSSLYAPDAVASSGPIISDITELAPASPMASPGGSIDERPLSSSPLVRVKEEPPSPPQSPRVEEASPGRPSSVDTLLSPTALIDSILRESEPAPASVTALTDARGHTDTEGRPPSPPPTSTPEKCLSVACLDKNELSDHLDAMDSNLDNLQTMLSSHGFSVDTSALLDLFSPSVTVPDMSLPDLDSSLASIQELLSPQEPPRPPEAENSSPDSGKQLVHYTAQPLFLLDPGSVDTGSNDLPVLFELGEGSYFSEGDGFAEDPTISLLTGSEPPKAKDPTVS
In short: as §1

[4] = target: T2, SPIC (Homo sapiens, UniProt Q8N5J4 1-248); conditions: protein: recombinant; tags: N-terminal GST; dsDNA, one strand shown
T2 sequence: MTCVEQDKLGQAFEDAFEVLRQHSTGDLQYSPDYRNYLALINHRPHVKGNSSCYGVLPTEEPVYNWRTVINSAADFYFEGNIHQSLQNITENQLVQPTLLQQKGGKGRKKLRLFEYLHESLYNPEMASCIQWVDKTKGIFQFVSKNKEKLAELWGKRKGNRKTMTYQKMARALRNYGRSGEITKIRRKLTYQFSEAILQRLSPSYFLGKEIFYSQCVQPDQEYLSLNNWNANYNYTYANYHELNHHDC
In short: as §1

[5] = target: ELF4 (Homo sapiens, UniProt Q99607 1-663); conditions: protein: recombinant; tags: N-terminal GST; dsDNA, one strand shown
Chain of ELF4 (Q99607 whole entry): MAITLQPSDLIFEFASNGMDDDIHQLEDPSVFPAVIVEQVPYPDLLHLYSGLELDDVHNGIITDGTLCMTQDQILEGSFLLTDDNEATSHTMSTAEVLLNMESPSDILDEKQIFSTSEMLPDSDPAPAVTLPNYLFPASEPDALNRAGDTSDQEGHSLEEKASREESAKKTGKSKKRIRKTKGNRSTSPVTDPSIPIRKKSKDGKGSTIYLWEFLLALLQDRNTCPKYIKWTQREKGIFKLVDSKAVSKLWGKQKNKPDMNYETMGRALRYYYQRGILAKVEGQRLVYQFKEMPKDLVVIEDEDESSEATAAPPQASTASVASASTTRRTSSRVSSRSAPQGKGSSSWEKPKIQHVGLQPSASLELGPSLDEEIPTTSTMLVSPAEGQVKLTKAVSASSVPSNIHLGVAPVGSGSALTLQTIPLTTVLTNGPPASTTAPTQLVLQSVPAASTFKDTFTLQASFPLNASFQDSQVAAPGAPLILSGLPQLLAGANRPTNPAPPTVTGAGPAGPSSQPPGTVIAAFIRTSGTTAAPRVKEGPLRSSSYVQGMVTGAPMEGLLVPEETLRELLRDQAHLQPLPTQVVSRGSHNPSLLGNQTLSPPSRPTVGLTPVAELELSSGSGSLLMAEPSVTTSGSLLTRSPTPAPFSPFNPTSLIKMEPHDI
In short: as §1

[6] = target: T3, ELK4 (Homo sapiens, UniProt P28324-2 1-405); conditions: protein: recombinant; tags: N-terminal GST; dsDNA, one strand shown
T3 sequence: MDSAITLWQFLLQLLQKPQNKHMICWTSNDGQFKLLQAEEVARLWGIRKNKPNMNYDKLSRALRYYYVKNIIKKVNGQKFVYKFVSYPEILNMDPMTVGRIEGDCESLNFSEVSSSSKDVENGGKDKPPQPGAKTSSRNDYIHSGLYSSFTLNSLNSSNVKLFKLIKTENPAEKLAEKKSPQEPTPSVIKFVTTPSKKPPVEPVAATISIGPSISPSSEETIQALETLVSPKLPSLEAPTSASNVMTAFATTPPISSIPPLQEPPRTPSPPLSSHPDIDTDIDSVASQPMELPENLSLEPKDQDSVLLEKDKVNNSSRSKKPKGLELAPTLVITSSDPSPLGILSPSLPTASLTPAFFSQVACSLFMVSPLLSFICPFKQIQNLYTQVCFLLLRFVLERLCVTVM
In short: as §1

[7] = target: T4, ETV2 (Homo sapiens, UniProt O00321 1-342); conditions: protein: recombinant; tags: N-terminal GST; dsDNA, one strand shown
T4 sequence: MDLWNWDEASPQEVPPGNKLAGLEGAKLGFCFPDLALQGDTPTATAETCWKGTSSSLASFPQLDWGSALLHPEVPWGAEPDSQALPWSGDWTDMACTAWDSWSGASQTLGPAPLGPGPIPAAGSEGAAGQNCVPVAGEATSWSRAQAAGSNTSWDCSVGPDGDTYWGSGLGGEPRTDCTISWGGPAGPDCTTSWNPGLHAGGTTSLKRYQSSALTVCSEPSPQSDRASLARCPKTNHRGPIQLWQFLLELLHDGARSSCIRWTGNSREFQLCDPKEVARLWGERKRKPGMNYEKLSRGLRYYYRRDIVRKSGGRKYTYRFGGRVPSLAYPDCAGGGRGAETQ
In short: as §1

[8] = target: T5, ELF3 (Homo sapiens, UniProt P78545 1-371); conditions: protein: recombinant; tags: N-terminal GST; dsDNA, one strand shown
T5 sequence: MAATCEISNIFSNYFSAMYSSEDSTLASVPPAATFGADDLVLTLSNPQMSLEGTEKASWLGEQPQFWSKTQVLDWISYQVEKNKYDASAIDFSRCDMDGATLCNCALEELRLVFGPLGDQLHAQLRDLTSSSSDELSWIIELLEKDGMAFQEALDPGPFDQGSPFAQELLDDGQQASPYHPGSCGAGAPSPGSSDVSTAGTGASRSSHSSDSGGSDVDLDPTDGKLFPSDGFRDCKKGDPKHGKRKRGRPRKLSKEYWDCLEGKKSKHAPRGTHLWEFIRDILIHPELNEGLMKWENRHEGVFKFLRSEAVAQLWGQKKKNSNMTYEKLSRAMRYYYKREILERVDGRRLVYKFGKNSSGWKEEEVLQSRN
In short: as §1

[9] = target: CRX (Homo sapiens, UniProt O43186 1-299); conditions: protein: recombinant; tags: N-terminal GST; dsDNA, one strand shown
Chain of CRX (O43186 whole entry): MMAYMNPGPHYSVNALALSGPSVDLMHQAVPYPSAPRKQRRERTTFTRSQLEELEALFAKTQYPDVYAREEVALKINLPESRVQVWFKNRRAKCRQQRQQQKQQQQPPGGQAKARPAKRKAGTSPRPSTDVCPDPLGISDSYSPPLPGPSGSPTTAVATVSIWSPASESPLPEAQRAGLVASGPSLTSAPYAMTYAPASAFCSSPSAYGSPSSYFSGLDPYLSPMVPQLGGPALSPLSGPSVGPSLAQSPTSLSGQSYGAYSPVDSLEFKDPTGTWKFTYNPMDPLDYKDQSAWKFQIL
In short: as §1

[10] = target: ETV1 (Homo sapiens, UniProt P50549 1-477); conditions: protein: recombinant; tags: N-terminal GST; dsDNA, one strand shown
Chain of ETV1 (P50549 whole entry): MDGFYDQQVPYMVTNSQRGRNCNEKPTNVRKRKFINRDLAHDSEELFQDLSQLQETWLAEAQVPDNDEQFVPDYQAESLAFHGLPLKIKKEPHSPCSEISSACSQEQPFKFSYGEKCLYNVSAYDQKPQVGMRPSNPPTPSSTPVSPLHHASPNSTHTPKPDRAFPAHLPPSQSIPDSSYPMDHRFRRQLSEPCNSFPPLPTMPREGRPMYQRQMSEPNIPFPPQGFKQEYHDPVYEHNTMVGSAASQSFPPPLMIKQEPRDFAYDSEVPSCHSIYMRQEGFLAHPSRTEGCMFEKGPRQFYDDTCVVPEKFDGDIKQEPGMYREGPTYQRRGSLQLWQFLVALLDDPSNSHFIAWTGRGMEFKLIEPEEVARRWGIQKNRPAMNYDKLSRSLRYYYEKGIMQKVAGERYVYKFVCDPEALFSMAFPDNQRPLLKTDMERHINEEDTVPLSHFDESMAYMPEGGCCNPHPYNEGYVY
In short: as §1

[11] = target: T6, ERF (Homo sapiens, UniProt P50548 1-548); conditions: protein: recombinant; tags: N-terminal GST; dsDNA, one strand shown
T6 sequence: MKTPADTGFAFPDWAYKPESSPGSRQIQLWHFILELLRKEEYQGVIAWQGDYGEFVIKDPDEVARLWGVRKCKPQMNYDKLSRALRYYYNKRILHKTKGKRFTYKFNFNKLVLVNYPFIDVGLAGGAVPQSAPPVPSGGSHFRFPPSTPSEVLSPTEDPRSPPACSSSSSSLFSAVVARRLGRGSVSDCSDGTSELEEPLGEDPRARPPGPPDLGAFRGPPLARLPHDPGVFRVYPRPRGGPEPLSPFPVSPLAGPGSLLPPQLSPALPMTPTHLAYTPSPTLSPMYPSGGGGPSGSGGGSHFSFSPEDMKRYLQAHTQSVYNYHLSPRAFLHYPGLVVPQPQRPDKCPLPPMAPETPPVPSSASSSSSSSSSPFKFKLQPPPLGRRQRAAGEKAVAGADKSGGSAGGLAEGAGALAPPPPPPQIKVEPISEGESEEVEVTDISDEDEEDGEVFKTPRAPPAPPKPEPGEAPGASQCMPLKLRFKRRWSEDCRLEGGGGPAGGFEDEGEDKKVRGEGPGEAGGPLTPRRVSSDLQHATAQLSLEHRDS
In short: as §1

[12] = target: T7, ETV3L (Homo sapiens, UniProt Q6ZN32 1-361); conditions: protein: recombinant; tags: N-terminal GST; dsDNA, one strand shown
T7 sequence: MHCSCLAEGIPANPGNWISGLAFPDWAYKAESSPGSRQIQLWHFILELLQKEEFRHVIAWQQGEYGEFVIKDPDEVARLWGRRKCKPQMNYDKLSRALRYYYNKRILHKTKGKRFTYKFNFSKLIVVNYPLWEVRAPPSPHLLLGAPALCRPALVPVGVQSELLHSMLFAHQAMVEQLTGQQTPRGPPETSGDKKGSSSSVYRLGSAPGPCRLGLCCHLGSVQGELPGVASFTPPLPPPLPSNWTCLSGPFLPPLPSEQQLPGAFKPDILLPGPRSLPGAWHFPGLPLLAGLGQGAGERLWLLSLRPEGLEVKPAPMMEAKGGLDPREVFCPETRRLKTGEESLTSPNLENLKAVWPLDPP
In short: as §1

[13] = target: T8, ETS2 (Homo sapiens, UniProt P15036 1-469); conditions: protein: recombinant; tags: N-terminal GST; dsDNA, one strand shown
T8 sequence: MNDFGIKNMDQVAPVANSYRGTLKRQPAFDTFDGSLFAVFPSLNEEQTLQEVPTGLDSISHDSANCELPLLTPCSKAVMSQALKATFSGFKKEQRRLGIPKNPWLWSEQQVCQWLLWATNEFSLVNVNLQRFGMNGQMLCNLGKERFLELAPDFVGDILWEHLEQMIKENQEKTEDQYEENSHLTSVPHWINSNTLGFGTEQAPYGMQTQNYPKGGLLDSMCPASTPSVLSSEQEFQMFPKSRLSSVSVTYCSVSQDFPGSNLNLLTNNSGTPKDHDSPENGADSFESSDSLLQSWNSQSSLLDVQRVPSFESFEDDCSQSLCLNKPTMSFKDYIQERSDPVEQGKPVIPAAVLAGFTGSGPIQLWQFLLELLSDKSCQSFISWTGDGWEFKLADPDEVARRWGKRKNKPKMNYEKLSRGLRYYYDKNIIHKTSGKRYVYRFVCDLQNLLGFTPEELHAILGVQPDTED
In short: as §1

[14] = target: T9, SPDEF (Homo sapiens, UniProt O95238 1-335); conditions: protein: recombinant; tags: N-terminal GST; dsDNA, one strand shown
T9 sequence: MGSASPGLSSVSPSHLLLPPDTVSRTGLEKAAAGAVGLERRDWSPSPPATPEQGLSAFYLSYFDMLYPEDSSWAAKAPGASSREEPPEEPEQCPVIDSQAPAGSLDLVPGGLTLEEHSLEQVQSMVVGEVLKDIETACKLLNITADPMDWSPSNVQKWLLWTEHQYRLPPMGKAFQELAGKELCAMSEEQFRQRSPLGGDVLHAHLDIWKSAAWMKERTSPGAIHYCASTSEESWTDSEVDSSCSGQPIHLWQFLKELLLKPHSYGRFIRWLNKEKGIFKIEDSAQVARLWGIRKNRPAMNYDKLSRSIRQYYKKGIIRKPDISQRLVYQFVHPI
In short: as §1

[15] = target: T10, ETV7 (Homo sapiens, UniProt Q9Y603 1-341); conditions: protein: recombinant; tags: N-terminal GST; dsDNA, one strand shown
T10 sequence: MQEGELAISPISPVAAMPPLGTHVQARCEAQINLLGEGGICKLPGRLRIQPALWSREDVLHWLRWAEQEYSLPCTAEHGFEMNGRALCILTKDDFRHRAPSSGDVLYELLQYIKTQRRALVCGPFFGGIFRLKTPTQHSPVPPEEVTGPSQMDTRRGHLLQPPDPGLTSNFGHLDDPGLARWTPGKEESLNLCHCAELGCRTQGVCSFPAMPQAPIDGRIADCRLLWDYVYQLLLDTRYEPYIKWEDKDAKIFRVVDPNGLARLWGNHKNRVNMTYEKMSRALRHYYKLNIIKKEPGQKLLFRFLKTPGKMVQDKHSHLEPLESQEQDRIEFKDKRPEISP
In short: as §1

[16] = target: T11, ELF5 (Homo sapiens, UniProt Q9UKW6-2 1-255); conditions: protein: recombinant; tags: N-terminal GST; dsDNA, one strand shown
T11 sequence: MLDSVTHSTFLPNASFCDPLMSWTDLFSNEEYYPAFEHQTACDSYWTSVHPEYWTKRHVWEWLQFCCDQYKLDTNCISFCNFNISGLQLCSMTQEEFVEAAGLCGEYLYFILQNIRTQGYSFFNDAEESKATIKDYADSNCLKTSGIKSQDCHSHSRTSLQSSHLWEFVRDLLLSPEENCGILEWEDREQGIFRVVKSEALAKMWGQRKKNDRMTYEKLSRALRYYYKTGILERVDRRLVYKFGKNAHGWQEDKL
In short: as §1

[17] = target: T12, ETV3 (Homo sapiens, UniProt P41162-2 1-143); conditions: protein: recombinant; tags: N-terminal GST; dsDNA, one strand shown
T12 sequence: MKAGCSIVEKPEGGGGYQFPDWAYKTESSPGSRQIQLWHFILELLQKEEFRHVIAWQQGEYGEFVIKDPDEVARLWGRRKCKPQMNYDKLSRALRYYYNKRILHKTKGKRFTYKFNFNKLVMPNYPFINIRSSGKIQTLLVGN
In short: as §1

[18] = target: ETV6 (Homo sapiens, UniProt P41212 1-452); conditions: protein: recombinant; tags: N-terminal GST; dsDNA, one strand shown
Chain of ETV6 (P41212 whole entry): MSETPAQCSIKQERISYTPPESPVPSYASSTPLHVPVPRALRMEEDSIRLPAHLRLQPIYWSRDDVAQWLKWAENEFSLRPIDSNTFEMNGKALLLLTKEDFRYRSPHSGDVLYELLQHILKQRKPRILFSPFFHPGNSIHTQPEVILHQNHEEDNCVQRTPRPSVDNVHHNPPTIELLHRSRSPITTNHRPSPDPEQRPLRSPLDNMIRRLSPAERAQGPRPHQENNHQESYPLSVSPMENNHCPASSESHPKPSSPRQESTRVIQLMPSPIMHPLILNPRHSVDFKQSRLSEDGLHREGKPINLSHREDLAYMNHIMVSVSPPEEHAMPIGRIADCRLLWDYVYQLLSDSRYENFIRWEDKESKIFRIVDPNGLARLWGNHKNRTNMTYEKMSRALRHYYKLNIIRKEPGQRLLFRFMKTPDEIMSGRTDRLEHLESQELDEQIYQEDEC
In short: as §1

Sequence: AAGAAT
- binding signal [1]: 1.09 fold enrichment (6-mer frequency, TF over GST control)
- binding signal [2]: 1.11 fold enrichment (6-mer frequency, TF over GST control)
- binding signal [3]: 1.83 fold enrichment (6-mer frequency, TF over GST control)
- binding signal [4]: 1.08 fold enrichment (6-mer frequency, TF over GST control)
- binding signal [5]: 1.24 fold enrichment (6-mer frequency, TF over GST control)
- binding signal [6]: 1.09 fold enrichment (6-mer frequency, TF over GST control)
- binding signal [7]: 1.12 fold enrichment (6-mer frequency, TF over GST control)
- binding signal [8]: 1.17 fold enrichment (6-mer frequency, TF over GST control)
- binding signal [9]: 1.43 fold enrichment (6-mer frequency, TF over GST control)
- binding signal [10]: 1.15 fold enrichment (6-mer frequency, TF over GST control)
- binding signal [11]: 1.2 fold enrichment (6-mer frequency, TF over GST control)
- binding signal [12]: 1.15 fold enrichment (6-mer frequency, TF over GST control)
- binding signal [13]: 1.11 fold enrichment (6-mer frequency, TF over GST control)
- binding signal [14]: 1.07 fold enrichment (6-mer frequency, TF over GST control)
- binding signal [15]: 1.1 fold enrichment (6-mer frequency, TF over GST control)
- binding signal [16]: 1.15 fold enrichment (6-mer frequency, TF over GST control)
- binding signal [17]: 1.14 fold enrichment (6-mer frequency, TF over GST control)
- binding signal [18]: 1.08 fold enrichment (6-mer frequency, TF over GST control)

From PMC7862700, “An all-to-all approach to the identification of sequence-specific readers for epigenetic DNA modifications on cytosine”
